High-throughput results deposited in PubChem BioAssay by Broad Institute.
PGC1a acetyl inh = lowers PGC1a acetylation signal in U2OS cells. AlphaScreen anti-acetyl-lysine; with virally co-expressed GCN5 acetyltransferase. inhibition, % at 15.6 µM. 350,000 compounds, 0.17% hits;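 active = every replicate shows inhibition of at least 40%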
SIRT5 inh = blocks human SIRT5 desuccinylation of peptide | Q9NXA8 | Purified SirT5, succinyl-peptide AMC, trypsin-coupled fluorescence | inhibition, % at 15 µM | 330,000 compounds, 1.1% hits | AID 652115; in the data active = inhibition above about 15%
Target sequence (Q9NXA8 whole entry, looked up): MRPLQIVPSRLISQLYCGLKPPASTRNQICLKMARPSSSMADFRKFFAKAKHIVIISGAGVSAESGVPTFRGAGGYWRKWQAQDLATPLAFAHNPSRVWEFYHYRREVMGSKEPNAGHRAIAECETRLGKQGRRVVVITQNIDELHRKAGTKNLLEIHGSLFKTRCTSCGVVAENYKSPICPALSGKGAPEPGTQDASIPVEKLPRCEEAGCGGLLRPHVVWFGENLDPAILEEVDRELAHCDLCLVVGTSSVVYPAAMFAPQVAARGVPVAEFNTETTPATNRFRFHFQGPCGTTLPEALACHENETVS
PAX8 inh HTS = PAX8 transcriptional activity inhibition. AID 652154. RMG-I TPO-luciferase reporter, SteadyGlo, 24 h. inhibition, % at 12.6 µM. 360,000 compounds, 1.2% hits;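 active = mean replicate inhibition at least 60% with every replicate also reaching 60%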;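 also: luciferase light reporting Pax8 driven TPO promoter activity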
LGR2 antag = blocks bursicon-induced cAMP signaling via Drosophila LGR2; inhibition, % at 9.99 µM; 380,000 compounds, 0.35% hits; HEK293 LGR2, CRE-luciferase, bursicon-stimulated, 4 h;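 active = drop in luminescence signal, shown as inhibition above about 50% in the replicate tests, limit read from the data, passing the limit was not always enough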;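 also: agonist challenge used bursicon conditioned medium at about half maximal strength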
Ecoli rRNA inh = selective bacterial rRNA inhibition in E. coli | E. coli WT GFP vs humanized-ribosome RFP mutants, fluorescence, 24 h; stronger effect = lower value; DMSO median 0, no signal -100 | AID 720706 | GFP signal change (wild-type ribosome), % (test concentration not listed) | 350,000 compounds, 1.6% hits;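 active = significant combined selectivity score with lowered wild-type GFP, culture density cut under 30%, mutant RFP and density less affected; inactive = any of these conditions unmet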
EWS-Fli block = blocks EWS/Fli oncoprotein-driven transcription | 350,000 compounds, 0.67% hits | inhibition, % at 12.6 µM | AID 651661 | A673 NR0B1-luciferase reporter, viability-normalised;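 active = mean inhibition of at least 50% after viability correction, with every replicate also passing that limit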;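 also: firefly luciferase signal divided by Alamar Blue viability fluorescence both relative to DMSO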
Each line names hits and unclear results; the compound was inactive in the other large screens. Shown are actives, neighbours in structure and some others; about 3.4% of the full set was active somewhere.

CCC(=O)N[C@@H]1C=C[C@@H](CC(=O)NCCN2CCCCC2)O[C@H]1CO	none
CC(C)CC#Cc1ccc([C@@H]2[C@H]3CN(C(=O)NC4CCCCC4)CC(=O)N3[C@H]2CO)cc1	none
Cc1ccc(NC(=O)c2cc(S(=O)(=O)NCC3CCCO3)ccc2F)cc1 (stereo not drawn)	none (no result: SIRT5 inh)
CCCNC(=O)/C(=C/c1cn(S(=O)(=O)N(C)C)c2ccccc12)NC(=O)c1ccc(OC)cc1	Ecoli rRNA inh -26 (no result: SIRT5 inh)
Cc1noc(C)c1S(=O)(=O)Nc1ccc2c(c1)C(=O)N([C@@H](C)CO)C[C@H](C)[C@@H](CN(C)C(=O)Nc1ccc(C(F)(F)F)cc1)OCCCC[C@@H](C)O2	PAX8 inh HTS 65
COc1ccc(S(=O)(=O)Nc2ccc3c(c2)C(=O)N([C@H](C)CO)C[C@@H](C)[C@@H](CN(C)S(=O)(=O)c2ccc(C)cc2)OCCCC[C@H](C)O3)cc1	none
C[C@@H]1CN([C@H](C)CO)C(=O)c2cc(NC(=O)c3ccccc3)ccc2O[C@@H](C)CCCCO[C@@H]1CN(C)S(=O)(=O)c1ccc(Cl)cc1	none
O=C1c2ccccc2C(=O)N1CC(O)CNc1ccc(Br)cc1 (stereo not drawn)	PAX8 inh HTS 82
O=C(C[C@H]1C[C@H]2c3cc(NC(=O)c4ccc5c(c4)OCO5)ccc3O[C@H]2[C@@H](CO)O1)NCc1ccc(Oc2ccccc2)cc1	none
C[C@H]1CN([C@@H](C)CO)C(=O)c2cc(-c3cccc(F)c3)cnc2O[C@H]1CN(C)C(=O)C1CC1	none (no result: SIRT5 inh, PAX8 inh HTS)
Cn1cnc2nc(Cl)nc(Cl)c21	PAX8 inh HTS 80
O=C(Nc1ccccc1F)c1cc2c(s1)-c1ccccc1S(=O)(=O)C2	SIRT5 inh 24
C[C@@H]1CCCCO[C@@H](CN(C)S(=O)(=O)c2ccc(F)cc2)[C@H](C)CN([C@H](C)CO)C(=O)c2cc(NC(=O)Nc3ccc4c(c3)OCO4)ccc2O1	none
O=C(NCCCCc1ccccc1)c1ccccc1Br	Ecoli rRNA inh -36.2
C[C@@H]1CCCCO[C@H](CN(C)S(=O)(=O)c2ccc(F)cc2)[C@H](C)CN([C@@H](C)CO)C(=O)c2cc(NC(=O)Nc3ccc(C(F)(F)F)cc3)ccc2O1	none
COc1ccc(CC(=O)OCC(=O)Nc2cccc(Br)c2)cc1	none
O=C(Cc1ccccc1)N1CC[C@H]2[C@H](CO)Nc3ccc(C4=CCCCC4)cc3[C@H]21	PAX8 inh HTS 82
COc1ccc(NC(=O)C2Cc3c(-c4cccc(NC(C)=O)c4)ccnc3O2)cc1 (stereo not drawn)	EWS-Fli block 52.2 (no result: PGC1a acetyl inh)
Cc1noc(/C=C/c2ccco2)c1S(=O)(=O)N1CCC(C(=O)NC(C)c2ccccc2)CC1 (stereo not drawn)	PAX8 inh HTS 94 (no result: PGC1a acetyl inh)
N#Cc1ccc(-c2cccs2)nc1SCc1cccnc1	EWS-Fli block 54.4
COc1ccc(CN2C[C@H](O)COC[C@@H]3O[C@H](CC(=O)N4CCc5ccccc5C4)CC[C@H]32)cc1	SIRT5 inh 15
c1ccc(CNc2nc(-c3cccnc3)nc3ccccc23)cc1	none
Cn1cnc(CCNC(=O)C[C@@H]2CC[C@H]3[C@@H](COC[C@H](O)CN3C(=O)C3CCCC3)O2)c1	none
COCC(=O)Nc1ccc2c(c1)OC[C@@H](C)N(Cc1cccc(F)c1)C[C@H](C)[C@H](OC)CN(C)C2=O	none (no result: PAX8 inh HTS)
COc1ccc(CNC(=O)C[C@@H]2C=C[C@@H](NC(=O)Nc3ccc4c(c3)OCO4)[C@@H](CO)O2)cc1	none
Cc1cc(C)cc(-n2cccc2/C=C2/C(=N)N3C(=NC2=O)SN=C3S(C)(=O)=O)c1	Ecoli rRNA inh -28
C[C@@H]1CN([C@@H](C)CO)C(=O)c2c(c3ccccc3n2C)-c2ccccc2CO[C@H]1CN(C)Cc1cccc(C(=O)Nc2ccccc2N)c1	SIRT5 inh 17
COc1cc(/C=C2/C(=O)NN(c3ccc(F)cc3)C2=O)cc(Cl)c1O	none
O=C(O)/C=C/C(=O)Nc1ccc(C2(c3ccc(NC(=O)/C=C/C(=O)O)cc3)c3ccccc3-c3ccccc32)cc1	SIRT5 inh 15.7
O=C1Nc2ccccc2C(=O)N2[C@H](c3ccccc3)[C@@H]3C(=O)N(Cc4ccccc4)C(=O)[C@@H]3[C@H]12	SIRT5 inh 15.8
COc1ccc(CCNC(=O)c2cc(CC(C)C)on2)cc1OC	SIRT5 inh 15
CC1=CC(C)(C)N2C(=O)C3(NCCc4c3[nH]c3ccccc43)c3cc(C)cc1c32 (stereo not drawn)	PAX8 inh HTS 88.2
COc1ccccc1C(=O)Nc1cc(C)on1	none
CCC(=O)N1C[C@H](C)[C@@H](OC)CN(C)C(=O)c2cc(NC(=O)NC3CCCC3)ccc2OC[C@@H]1C	none (no result: PAX8 inh HTS)
O=C(O)c1ccccc1-c1c2cc(I)c(=O)c(I)c-2oc2c(I)c(O)c(I)cc12	SIRT5 inh 29
CCOC(=O)C1CCN(c2ncnc3c2nnn3Cc2ccccc2Cl)CC1	Ecoli rRNA inh -20
COc1ccc(NC(=O)N(C)[C@H]2C[C@H]3c4[nH]c5ccc(-c6cccc(C)c6)cc5c4CCN3C[C@H]2[C@H](C)O)cc1	none (no result: SIRT5 inh, PAX8 inh HTS, LGR2 antag, Ecoli rRNA inh, EWS-Fli block)
CC(=O)Nc1ccc(NC(=O)C2Cc3c(-c4cccc(NC(C)=O)c4)ccnc3O2)cc1 (stereo not drawn)	none (no result: PGC1a acetyl inh)
CCCNC(=O)N1C[C@H](C)[C@@H](OC)CN(C)C(=O)c2cc(NC(=O)C3CCC3)ccc2OC[C@@H]1C	none (no result: SIRT5 inh, PAX8 inh HTS)
O=C(NCC[C@H]1CC[C@H](NS(=O)(=O)Cc2ccccc2)[C@@H](CO)O1)C1CC1	none
CNC[C@@H]1OCCCC[C@H](C)Oc2ccc(NS(C)(=O)=O)cc2C(=O)N([C@H](C)CO)C[C@@H]1C	none
COc1ccc(CCNC(=O)CCc2nc3ccccc3[nH]2)cc1OC	none
C[C@@H]1CN([C@H](C)CO)C(=O)c2c(c3ccccc3n2C)-c2ccccc2CO[C@@H]1CN(C)Cc1cccc2c1OCCCO2	SIRT5 inh 20
COc1ccc(CCNc2nc3ccccc3n3cnnc23)cc1OC	none
COc1ccc(S(=O)(=O)Nc2ccc3c(c2)C(=O)N([C@H](C)CO)C[C@@H](C)[C@H](CN(C)S(=O)(=O)c2ccc(C)cc2)OCCCC[C@@H](C)O3)cc1	PAX8 inh HTS 67
CNC[C@@H]1OCCCC[C@H](C)Oc2ccc(NC(=O)Nc3ccccc3)cc2C(=O)N([C@H](C)CO)C[C@@H]1C	none (no result: SIRT5 inh)
CC(C)C#Cc1ccc([C@H]2[C@H]3CN(C(=O)Cc4cccnc4)CC(=O)N3[C@H]2CO)cc1	none (no result: PGC1a acetyl inh, SIRT5 inh, PAX8 inh HTS, LGR2 antag, EWS-Fli block)
COc1ccc(-c2ccc3c(c2)S(=O)(=O)c2cccc(C(=O)NCCOc4ccccc4Cl)c2C3=O)cc1OC	EWS-Fli block 57.9
C[C@@H]1CN([C@@H](C)CO)C(=O)c2cc(NC(=O)Nc3ccc4c(c3)OCO4)ccc2O[C@@H](C)CCCCO[C@@H]1CN(C)C(=O)Nc1ccccc1	none
CCN(C(=O)COC(=O)c1ccc([N+](=O)[O-])o1)c1cccc2ccccc12	Ecoli rRNA inh -19 (no result: PGC1a acetyl inh)
O=[N+]([O-])c1ccc(NC(c2ccccc2)c2ccc3cccnc3c2O)cc1 (stereo not drawn)	PAX8 inh HTS 83.4 (no result: Ecoli rRNA inh)
O=S(=O)(NC[C@H]1CC[C@@H]2NC[C@@H]2O1)c1ccccc1F	none (no result: PGC1a acetyl inh, PAX8 inh HTS, LGR2 antag, Ecoli rRNA inh)
COc1ccc(CN(C)C[C@H]2Oc3ccc(NS(=O)(=O)c4ccccc4)cc3C(=O)N([C@@H](C)CO)C[C@@H]2C)cc1	none
C[C@H](CO)N1C[C@H](C)[C@H](CN(C)Cc2ccc(C(=O)Nc3ccccc3N)cc2)Oc2ccc(NC(=O)Nc3ccccc3)cc2C1=O	none
O=C(O)c1ccc(Nc2nc(-c3ccc([N+](=O)[O-])cc3)nc3ccccc23)cc1	SIRT5 inh 24.2, Ecoli rRNA inh -21.0
O=S(=O)(c1ccccc1)N1CCCCN2[C@H](C1)[C@H](c1ccc(C#CC3CCCC3)cc1)[C@@H]2CO	SIRT5 inh 19
Cc1cccc2sc(N(CCN(C)C)C(=O)/C=C/c3cccs3)nc12	none (no result: SIRT5 inh, Ecoli rRNA inh, EWS-Fli block)
